Results: PubChem BioAssay (Tox21)
Records with an inconclusive call do not appear. Where a call stands in place of a potency, no number is given. Calls of active or inactive are those of the source. Unless noted, the call rests on the fitted dose curve; in most records, active means well fitted curve in the direction sought with a large enough effect in the repeat runs; inconclusive means weak or mixed curves; inactive means no such curve, though single readings can be large; an effect the other way counts as inactive or inconclusive.

Columns and labels:
[1] = qHTS assay to identify small molecule agonists of the NFkB signaling pathway (AID 1159509; active means well fitted curve in the direction sought with a large enough effect in the signal ratio in the repeat runs, not every such curve was filed as active; the % refers to the signal ratio)
In short: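 Readout: FRET fluorescence, 405 nm excitation, 460/530 nm emission; beta-lactamase expression disrupts FRET. Cells: ME-180 stably carrying NF-kB-driven bla reporter. Compound exposure 5 hr, 37 C, 5% CO2.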

[2] = qHTS assay to identify small molecule agonists of the endoplasmic reticulum stress response signaling pathway (AID 1159516; active means well fitted activation curve with a large enough effect in the signal ratio in the repeat runs, not every such curve was filed as active; the % refers to the signal ratio)
In short: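 Cells are seeded at 1,500 per well and incubated overnight. Compounds in DMSO are added for 5 hr at 37 C, then beta-lactamase FRET substrate for 2 hr at room temperature, and fluorescence at 460 and 530 nm is measured.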

[3] = qHTS assay to identify small molecule antagonists of the retinoid-related orphan receptor gamma (ROR-gamma) signaling pathway - cell viability counter screen (AID 1159520); further: nearly all actives have a fitted effect of over 50% in size; further: potency means the concentration at half of the fitted maximal effect
In short: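 Tet-on ROR gamma CHO cells were given compounds for 2 hr, then doxycycline hyclate at 1 uM final, and incubated 16 hr at 37 C. Viability was measured as ATP content by CellTiter-Glo luminescence.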

[4] = molecular target: Nuclear receptor ROR-gamma (Homo sapiens) (UniProt P51449); experiment: qHTS assay to identify small molecule antagonists of the retinoid-related orphan receptor gamma (ROR-gamma) signaling pathway (AID 1159521; further: nearly all actives have a fitted effect of over 50% in size; further: potency means the concentration at half of the fitted maximal effect)
In short: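 Tet-on RORγ CHO cells carrying a ROR response element–luciferase reporter were pretreated with compounds for 2 h, then induced with 1 uM (final) doxycycline hyclate for 16 h at 37 C. Antagonism was read as decreased ONE-Glo luminescence.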

[5] = qHTS assay to identify small molecule agonists of the AP-1 signaling pathway - cell viability counter screen (AID 1159525; calls by dose curve; further: nearly all actives have a fitted effect of over 55% in size)
In short: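 Same-well cytotoxicity counter screen of the Tox21 10K library in ME-180 cells. The readout is ATP-dependent luminescence after 5 h compound treatment. Data are normalised to DMSO and tetra n-octyl ammonium bromide controls.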

[6] = qHTS assay to identify small molecule agonists of the AP-1 signaling pathway (AID 1159526; calls by dose curve; further: potency means the concentration at half of the fitted maximal effect)
[7] = molecular target: Retinoic acid receptor RXR-alpha (Homo sapiens) (UniProt P19793); experiment: qHTS assay to identify small molecule agonists of the RXR signaling pathway (AID 1159527; calls by dose curve; further: nearly all actives have a fitted effect of over 35% in size; further: potency means the concentration at half of the fitted maximal effect)
Retinoic acid receptor RXR-alpha (Homo sapiens), sequence (P19793 whole entry, looked up): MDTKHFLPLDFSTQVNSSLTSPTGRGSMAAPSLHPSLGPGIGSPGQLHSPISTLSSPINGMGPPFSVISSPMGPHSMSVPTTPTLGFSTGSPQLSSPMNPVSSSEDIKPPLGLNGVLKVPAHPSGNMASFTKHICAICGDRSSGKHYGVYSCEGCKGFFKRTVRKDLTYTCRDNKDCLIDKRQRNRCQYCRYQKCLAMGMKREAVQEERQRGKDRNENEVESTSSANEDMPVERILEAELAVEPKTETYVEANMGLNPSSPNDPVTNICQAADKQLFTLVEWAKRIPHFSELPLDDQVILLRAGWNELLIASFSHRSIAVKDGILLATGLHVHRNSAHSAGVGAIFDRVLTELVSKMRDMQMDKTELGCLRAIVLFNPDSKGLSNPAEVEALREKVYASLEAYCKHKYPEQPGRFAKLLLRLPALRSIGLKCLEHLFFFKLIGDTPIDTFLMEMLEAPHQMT
In short: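 GeneBLAzer RXR-alpha-UAS-bla HEK 293T cells in medium with 2% charcoal-stripped FBS, pre-incubated 5 hr at 37 C, then exposed to compounds 16 hr. Beta-lactamase reporter read by FRET substrate, 2 hr room temperature, 460/530 nm emission.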

[8] = qHTS assay to identify small molecule agonists of the RXR signaling pathway - cell viability counter screen (AID 1159529); further: nearly all actives have a fitted effect of over 50% in size; further: potency means the concentration at half of the fitted maximal effect
In short: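 RXR-alpha-UAS-bla HEK 293T cells in medium with 2% charcoal-stripped FBS were preincubated 5 hr, then exposed to compounds for 16 hr at 37 C. Viability was read as CellTiter-Glo luminescence after 30 min at room temperature.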

[9] = qHTS assay to identify small molecule antagonists of the retinoid acid receptor (RAR) signaling pathway - cell viability counter screen (AID 1159551); further: nearly all actives have a fitted effect of over 35% in size; further: potency means the concentration at half of the fitted maximal effect
In short: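 Cells (C3RL4) are plated, incubated overnight, dosed with compound in DMSO, then given retinol at 1 uM final. After 6 h at 37 C, CellTiter-Glo is added and luminescence read following 30 min at room temperature.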

[10] = qHTS assay to identify small molecule antagonists of the vitamin D receptor (VDR) signaling pathway - cell viability counter screen (AID 743225); further: nearly all actives have a fitted effect of over 50% in size; further: potency means the concentration at half of the fitted maximal effect
In short: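 VDR-bla HEK 293T cells, 4 h pre-incubation at 37C, then compound plus 1-alpha,25-dihydroxyvitamin D3 (3 nM final) for 16 h. After the beta-lactamase FRET read, CellTiter-Glo was added to the same wells; luminescence after 30 min at room temperature.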

[11] = qHTS assay to identify small molecule agonists of the endoplasmic reticulum stress response signaling pathway - cell viability counter screen (AID 1159517; calls by dose curve)
In short: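 Steps: seed 1,500 ESRE-bla HeLa cells per well; incubate overnight at 37 C, 5% CO2; add compounds in DMSO for 5 hr; run FRET substrate 2 hr RT; add CellTiter-Glo, wait 30 min, read luminescence.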

[12] = qHTS assay to identify small molecule antagonists of the retinoic acid receptor (RAR) signaling pathway (AID 1159552; further: nearly all actives have a fitted effect of over 50% in size; further: potency means the concentration at half of the fitted maximal effect)
In short: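 RARE-luc C3RL4 cells; cpds + 1 uM (final) retinol, 6 hr, 37 C/5% CO2; luciferase reagent, 30 min RT, luminescence readout. Inhibitors of retinol-driven signal scored.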

[13] = qHTS assay to identify small molecule agonists of the retinoic acid receptor (RAR) signaling pathway (AID 1159553); details: C3RL4 RARE luciferase reporter, agonist, 6 h; activation: at 73.3 µM (top of the series); further: potency means the concentration at half of the fitted maximal effect
In short: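 Seed C3RL4 reporter cells at 1,000 per well and incubate overnight at 37 C. Add compounds in DMSO, incubate 6 hr. Add luciferase reagent, wait 30 min at room temperature, read luminescence.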

[14] = qHTS assay to identify small molecule antagonists of the estrogen related receptor signaling pathway with the pleiotropic PPARgamma coactivator (PGC) cell viability counter screen (AID 1224822;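 further: viability read after 17.5 h compound exposure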)
In short: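 Multiplexed viability counter screen run in PGC/ERR cells treated with compounds for 17.5 h at 37 C; live-cell protease signal measured by CellTiter-Fluor fluorescence.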

[15] = qHTS assay to identify small molecule agonists of the vitamin D receptor (VDR) signaling pathway - cell viability counter screen (AID 743224); further: nearly all actives have a fitted effect of over 50% in size; further: potency means the concentration at half of the fitted maximal effect
In short: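 Cells: VDR-bla, 2,000/well, settled 4 h. Treatment: compounds in DMSO, 16 h, 37C/5% CO2. Readout: CellTiter-Glo luminescence after 30 min RT.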

[16] = qHTS assay to identify small molecule agonists of the NFkB signaling pathway - cell viability counter screen (AID 1159515; calls by dose curve; further: nearly all actives have a fitted effect of over 55% in size)
In short: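 Cells are seeded (2,000 NFkB-bla ME-180 per well), rested overnight, and dosed with DMSO-dissolved compounds for 5 hr at 37 C. Viability is then read by CellTiter-Glo luminescence after 30 min at room temperature.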

SMILES | Potency [1] | Potency [2] | Potency [3] | Potency [4] | Potency [5] | Potency [6] | Potency [7] | Potency [8] | Potency [9] | Potency [10] | Potency [11] | Potency [12] | Potency [13] | outcome [14] | Potency [15] | Potency [16]
O=C(OC(=O)c1ccccc1)c1ccccc1 | inactive | inactive | inactive | inactive | inactive | inactive | inactive | inactive | inactive | – | – | – | – | – | – | –
Cc1ccc(Cl)c(Nc2ccccc2C(=O)O)c1Cl | inactive | – | inactive | – | inactive | inactive | – | inactive | inactive | inactive | inactive | inactive | inactive | inactive | – | –
N#CCCN(CCO)CCO | inactive | inactive | inactive | inactive | inactive | – | – | inactive | inactive | inactive | – | – | – | – | inactive | –
CN1CCCC(n2nc(Cc3ccc(Cl)cc3)c3ccccc3c2=O)CC1 (stereo not given) | inactive | inactive | inactive | inactive | inactive | 12 µM (active) | – | 5.35 µM (active) | inactive | – | – | – | inactive | – | – | –
C=CC(C)(CCC=C(C)C)OC(=O)CC(C)C (stereo not given) | inactive | – | inactive | inactive | inactive | inactive | inactive | inactive | inactive | inactive | – | inactive | inactive | – | inactive | –
CC[C@]1(O)C[C@H]2CN(CCc3c([nH]c4ccccc34)[C@@](C(=O)OC)(c3cc4c(cc3OC)N(C=O)[C@H]3[C@@](O)(C(=O)OC)[C@H](OC(C)=O)[C@]5(CC)C=CCN6CC[C@]43[C@@H]65)C2)C1 | inactive | – | inactive | – | inactive | – | – | inactive | inactive | – | inactive | 0.168 µM (active) | – | – | – | –
Oc1cc2c(cc1O)[C@H]1c3ccc(O)c(O)c3OC[C@@]1(O)C2 | inactive | – | inactive | 13.9 µM (active) | – | inactive | inactive | inactive | inactive | inactive | inactive | – | 55.1 µM (active) | – | – | –
CCC(=O)OC | inactive | inactive | inactive | – | inactive | inactive | inactive | inactive | inactive | – | – | – | inactive | – | – | –
CC(C)C(O)(c1ccc(OC(F)(F)F)cc1)c1cncnc1 (stereo not given) | inactive | inactive | inactive | inactive | inactive | inactive | inactive | inactive | inactive | inactive | – | – | inactive | – | – | –
C=C(C)CCCC(C)CCO (stereo not given) | inactive | inactive | inactive | inactive | inactive | inactive | inactive | inactive | inactive | – | – | – | inactive | – | inactive | –
CCOC(C)=O | inactive | inactive | inactive | inactive | inactive | inactive | inactive | inactive | inactive | inactive | – | – | inactive | – | – | –
CC1=C(Br)C(=O)C(Br)=C/C1=C(/c1ccccc1S(=O)(=O)O)c1cc(Br)c(O)c(Br)c1C | inactive | – | 16.5 µM (active) | 18.6 µM (active) | inactive | inactive | – | inactive | 16.5 µM (active) | – | inactive | 20.8 µM (active) | inactive | – | inactive | –
CC(C)=CCC/C(C)=C/CC/C(C)=C/CCC(=O)OC/C=C(\C)CCC=C(C)C | inactive | inactive | inactive | inactive | – | inactive | inactive | inactive | inactive | – | – | inactive | inactive | – | – | –
Nc1ncnc2c1ncn2[C@H]1CC[C@@H](CO)O1 | inactive | inactive | inactive | inactive | inactive | inactive | inactive | inactive | inactive | – | – | inactive | inactive | – | inactive | –
CNC(=O)c1cnn(-c2nc(N)c3ncn([C@@H]4O[C@H](CO)[C@@H](O)[C@H]4O)c3n2)c1 | – | inactive | inactive | – | inactive | inactive | inactive | – | inactive | inactive | inactive | inactive | inactive | – | inactive | –
O=C1C(=O)c2ccccc2C(O)=C1C1CCC(c2ccc(Cl)cc2)CC1 (stereo not given) | – | – | – | 7.5 µM (active) | inactive | – | – | inactive | inactive | – | – | – | – | – | – | inactive
CCCCCCCCCI | – | inactive | inactive | inactive | inactive | – | – | inactive | inactive | inactive | inactive | inactive | inactive | – | inactive | –
Oc1c(I)cc(I)c2cccnc12 | – | – | inactive | – | – | – | – | – | inactive | – | inactive | inactive | – | – | – | –
O=C1Cc2ccccc2N1c1c(Cl)cccc1Cl | – | inactive | inactive | – | – | – | – | – | inactive | – | inactive | inactive | inactive | – | inactive | –
Clc1ccc(Nc2nnc(Cc3ccncc3)c3ccccc23)cc1 | – | inactive | – | – | inactive | inactive | – | – | inactive | – | – | inactive | inactive | – | – | –
CCCCCCCCOc1ccc(C(=O)O)cc1 | – | – | inactive | inactive | inactive | inactive | 19.3 µM (active) | inactive | inactive | inactive | – | – | – | – | inactive | inactive
c1ccc2c(c1)CCc1ccccc1N2 | – | inactive | inactive | inactive | – | – | inactive | – | inactive | inactive | inactive | inactive | inactive | – | inactive | –
CCC=CC#N | – | inactive | inactive | – | inactive | inactive | inactive | inactive | inactive | – | inactive | – | – | – | inactive | –
COc1ccccc1NC(=O)c1cc2ccccc2cc1O | – | inactive | – | 30.6 µM (active) | inactive | inactive | – | inactive | inactive | 38.9 µM (active) | inactive | inactive | – | – | 21.9 µM (active) | –
